This note sets out measurements from PubChem BioAssay AID2514 (National Center for Advancing Translational Sciences (NCATS), 2010).

The nature of the assay: Confirmation Concentration-Response Assay for Enhancers of SMN2 Splice Variant Expression for Probe SAR. The conditions noted are these: HEK293 SMN2 exon7 splicing luciferase reporter, luminescence. An excerpt:
NIH Chemical Genomics Center [NCGC] NIH Molecular Libraries Probe Production centers Network [MLPCN] MLPCN Grant: R03 MH084179-01 Assay Submitter (PI): Elliot Androphy NCGC Assay Overview: Spinal muscular atrophy (SMA) is caused by insufficient levels of the survival motor neuron protein SMN. The SMN locus on chromosome 5q13 contains two inverted copies of SMN called SMN1 and SMN2 which are 99% identical at the amino acid level. SMN1 is a fully functional protein and SMN2 skips exon 7 90% of the time. Skipping of exon 7 produces non-functional protein product. 10% of the SMN2 protein includes exon 7 and is fully functional. In the SMA disease state, mutations in the SMN1 locus are the cause of the disease state. Because only 10% of SMN2 is of the fully functional form, it is not sufficient to overcome the deficiency produced by the loss of the SMN1 product. A therapy that either increase the amount of SMN2 product made or to increase the inclusion of exon 7 has been proposed for the treatment of SMA. We have designed an assay to identify small molecules that can increase the amount of functional SMN2 product by appending a luciferase reporter gene after the native SMN2 gene, such that inclusion of exon 7 in the expressed product places the luciferase sequence in frame, thus generating functional luciferase enzyme. […]
Background: A reporter such as luciferase makes a cellular process visible.

Records with an inconclusive call do not appear. Active and inactive are the calls of the source. The call rests on the fitted dose curve; in most records, active means well fitted activation curve with a large enough effect; inconclusive means small, poorly fitted or top-dose-only effect; inactive means no such curve, though single readings can be large or run the other way.

As for `Brc1ccc(-c2csc(N3CCCCC3)n2)cc1`, the Potency is 13.7 µM (active).
